Values without a mark were called inactive.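 Rule for the calls, unless noted: active = viability increase at or above a cutoff of the median across tested compounds plus 3 SD (cut at about 8.5% in these data, passing the limit was not always enough); inconclusive = some gains above the cutoff, reason not given; inactive = the rest.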 Results filed as inconclusive are left out.
assay: viability gain of MRP-1-high H69AR cells under doxorubicin, pilot screen, MRP-1 activator project, CellTiter-Glo, duplicate (AID 807); conditions: H69AR viability with doxorubicin, CellTiter-Glo luminescence; at 10 µM; active compounds read high;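 note: compound pretreatment 18-22 h then 72 h combined with doxorubicin; 0% = doxorubicin alone and 100% = vehicle without doxorubicin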

| SMILES | viability increase |
| --- | --- |
| COc1ccc(C2C(C(=O)NCC3CCCO3)c3cc(OC)c(OC)cc3C(=O)N2C)cc1OC (stereo not given) | -1.75% |
| CC(=O)CCS(=O)(=O)c1ccc(C)c(C)c1 | -6.33% |
| CC1(C)NC(=O)N(CC(O)COc2ccc(N3C(=O)c4ccccc4C3=O)cc2)C1=O (stereo not given) | -1.32% |
| CCOc1ccc(N=Cc2c(O)cc(C)oc2=O)cc1 | -2.82% |
| O=C(Nc1ccccc1O)c1ccccc1O | -3.07% |
| c1ccc(CSc2nnc(-c3ccncc3)o2)cc1 | -2.83% |
| Cc1nccn1-c1c2c(c(C#N)c3nc4ccccc4n13)CCC2 | -2.34% |
| CCOC(=O)N1CCN(C(=O)C(C)(C)Oc2ccc(Cl)cc2)CC1 | -1.61% |
| Cc1c(NC(=O)Oc2ccccc2)sc(=S)n1C | -3.22% |
| CCO/C(C)=C1\C(=O)N(CC)c2ccccc21 | -1.57% |
| CCOC(=O)C1CCN(c2c(N3CCN(Cc4ccccc4)CC3)c(=O)c2=O)CC1 | -0.78% |
| Cn1c2c(c3ccccc31)CC/C2=N\O | -0.84% |
| CSC1=NCCN1C(=O)c1cccs1 | 0.08% |
| COC(=O)C1=C(C)Nc2ccc(C)cc2S1 | -2.27% |
| Cc1csc2nc(CNS(=O)(=O)c3ccc4c(c3)OCCO4)cn12 | -1.85% |
| COc1ccc(-c2cn3c(C)c(C(=O)NCc4ccc5c(c4)OCO5)sc3n2)cc1 | -3.02% |
| O=C(c1ccc(Br)o1)N1CCN=C1SCc1cccnc1 | 2.52% |
| O=C1CC(c2ccc(S(=O)(=O)NCc3ccncc3)cc2)CN1 (stereo not given) | -0.07% |
| COc1ccc(Cl)cc1Nc1cc(C)nc2nc(C)nn12 | -3.12% |
| COc1ccccc1NC(=O)CSc1nnc(-c2ccccn2)n1Cc1ccco1 | -3.83% |

| SMILES | viability increase |
| --- | --- |
| Cc1ccccc1NC(=O)CCN1CCN(Cc2ccccc2)CC1 | -3.29% |
| O=C(c1ccc(CN2CCOCC2)cc1)N1CCN(Cc2ccccc2)CC1 | 0.28% |
| CCCCCC(C)n1[nH]c(=O)c2c(C)cc(C)nc21 (stereo not given) | -3.27% |
| CN1CCN(Cc2nc3c(c(=O)n(C)c(=O)n3C)n2CCc2ccccc2)CC1 | -1.67% |
| O=C(COc1cccc2ccccc12)N1CCN(c2ccccc2)CC1 | 1.21% |
| CCC(C)NC(=O)C1CN(S(=O)(=O)c2ccccc2)CCN1S(=O)(=O)c1ccccc1 (stereo not given) | -2.53% |
| COc1cc(C2N(c3ccc(Cl)cc3)C(=O)C3CCCN32)cc(OC)c1OC (stereo not given) | -2.09% |
| CC1CN(c2ncnc3c2cnn3-c2ccc(Cl)cc2)CC(C)O1 (stereo not given) | 3.8% |
| Cn1c(C(=O)NCc2cccs2)cc2c(=O)n(C)c3ccccc3c21 | -3.65% |
| O=C1C2CCCN2C(c2ccc(Br)cc2)N1c1ccc(F)cc1 (stereo not given) | -3.07% |
| N=c1n(-c2ccccc2)c(O)cc(=O)n1-c1ccccc1 | 0.05% |
| Cc1ccccc1-c1ccc(Nc2ccc(C(=O)N3CCOCC3)cc2)nn1 | -2.49% |
| Cc1ccccc1CSc1nnc(-c2ccco2)n1Cc1ccco1 | -4.14% |
| CCN1CCN(CC(=O)Nc2ccc3c(c2)OCCO3)C(=O)C1=O | 1.13% |
| CCN(CC)S(=O)(=O)c1ccc(C(=O)OCC(=O)N2CCN(C(=O)c3ccco3)CC2)cc1 | 0.34% |
| CCCCNC(=O)CS(=O)Cc1nc(-c2cccs2)oc1C (stereo not given) | -0.37% |
| Cn1c(=O)c(C(=O)Nc2ncccn2)c(O)c2ccccc21 | -3.95% |
| CCOc1cc(C2NC(=O)NC(O)(C(F)(F)F)C2C(=O)c2ccc(Cl)cc2)ccc1O (stereo not given) | -1.34% |
| CC(C)(CC(=O)O)Cc1nc(-c2ccc(Cl)cc2)no1 | 1.26% |
| COc1ccc(C2C(C#N)=C(N)Oc3n[nH]c(C)c32)cc1Cn1nnc2ccccc21 (stereo not given) | -5.95% |

assay: growth suppression of beta-catenin knockout HCT116, pilot screen, human colon tumor cells (AID 823;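 active = cell viability at or below a set limit in both duplicate runs, the limit being the all-compound median minus 4 SD, cut at about 23% in these data, passing the limit was not always enough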;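 note: 0% = wells killed by 20 µM Hyamine and 100% = untreated DMSO cell wells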); conditions: CellTiter-Glo, 60 h, at 10 µM, active compounds read low

| SMILES | viability |
| --- | --- |
| COc1ccc(C2C(C(=O)NCC3CCCO3)c3cc(OC)c(OC)cc3C(=O)N2C)cc1OC (stereo not given) | 92.4% |
| CC(=O)CCS(=O)(=O)c1ccc(C)c(C)c1 | 71.6% |
| CC1(C)NC(=O)N(CC(O)COc2ccc(N3C(=O)c4ccccc4C3=O)cc2)C1=O (stereo not given) | 102% |
| CCOc1ccc(N=Cc2c(O)cc(C)oc2=O)cc1 | 107% |
| O=C(Nc1ccccc1O)c1ccccc1O | 75.1% |
| c1ccc(CSc2nnc(-c3ccncc3)o2)cc1 | 109% |
| Cc1nccn1-c1c2c(c(C#N)c3nc4ccccc4n13)CCC2 | 97.3% |
| CCOC(=O)N1CCN(C(=O)C(C)(C)Oc2ccc(Cl)cc2)CC1 | 93% |
| Cc1c(NC(=O)Oc2ccccc2)sc(=S)n1C | 102% |
| CCO/C(C)=C1\C(=O)N(CC)c2ccccc21 | 96.7% |
| CCOC(=O)C1CCN(c2c(N3CCN(Cc4ccccc4)CC3)c(=O)c2=O)CC1 | 90.5% |
| Cn1c2c(c3ccccc31)CC/C2=N\O | 100% |
| CSC1=NCCN1C(=O)c1cccs1 | 99% |
| COC(=O)C1=C(C)Nc2ccc(C)cc2S1 | 98.8% |
| Cc1csc2nc(CNS(=O)(=O)c3ccc4c(c3)OCCO4)cn12 | 91.9% |
| COc1ccc(-c2cn3c(C)c(C(=O)NCc4ccc5c(c4)OCO5)sc3n2)cc1 | 99.8% |
| O=C(c1ccc(Br)o1)N1CCN=C1SCc1cccnc1 | 90.4% |
| O=C1CC(c2ccc(S(=O)(=O)NCc3ccncc3)cc2)CN1 (stereo not given) | 99.7% |
| COc1ccc(Cl)cc1Nc1cc(C)nc2nc(C)nn12 | 103% |
| COc1ccccc1NC(=O)CSc1nnc(-c2ccccn2)n1Cc1ccco1 | 101% |

| SMILES | viability |
| --- | --- |
| Cc1ccccc1NC(=O)CCN1CCN(Cc2ccccc2)CC1 | 94.8% |
| O=C(c1ccc(CN2CCOCC2)cc1)N1CCN(Cc2ccccc2)CC1 | 97.5% |
| CCCCCC(C)n1[nH]c(=O)c2c(C)cc(C)nc21 (stereo not given) | 97.6% |
| CN1CCN(Cc2nc3c(c(=O)n(C)c(=O)n3C)n2CCc2ccccc2)CC1 | 92.8% |
| O=C(COc1cccc2ccccc12)N1CCN(c2ccccc2)CC1 | 90.8% |
| CCC(C)NC(=O)C1CN(S(=O)(=O)c2ccccc2)CCN1S(=O)(=O)c1ccccc1 (stereo not given) | 97.3% |
| COc1cc(C2N(c3ccc(Cl)cc3)C(=O)C3CCCN32)cc(OC)c1OC (stereo not given) | 101% |
| CC1CN(c2ncnc3c2cnn3-c2ccc(Cl)cc2)CC(C)O1 (stereo not given) | 100% |
| Cn1c(C(=O)NCc2cccs2)cc2c(=O)n(C)c3ccccc3c21 | 98.9% |
| O=C1C2CCCN2C(c2ccc(Br)cc2)N1c1ccc(F)cc1 (stereo not given) | 94.2% |
| N=c1n(-c2ccccc2)c(O)cc(=O)n1-c1ccccc1 | 98.1% |
| Cc1ccccc1-c1ccc(Nc2ccc(C(=O)N3CCOCC3)cc2)nn1 | 98.4% |
| Cc1ccccc1CSc1nnc(-c2ccco2)n1Cc1ccco1 | 82.6% |
| CCN1CCN(CC(=O)Nc2ccc3c(c2)OCCO3)C(=O)C1=O | 105% |
| CCN(CC)S(=O)(=O)c1ccc(C(=O)OCC(=O)N2CCN(C(=O)c3ccco3)CC2)cc1 | 89.7% |
| CCCCNC(=O)CS(=O)Cc1nc(-c2cccs2)oc1C (stereo not given) | 97.6% |
| Cn1c(=O)c(C(=O)Nc2ncccn2)c(O)c2ccccc21 | 87.1% |
| CCOc1cc(C2NC(=O)NC(O)(C(F)(F)F)C2C(=O)c2ccc(Cl)cc2)ccc1O (stereo not given) | 86.7% |
| CC(C)(CC(=O)O)Cc1nc(-c2ccc(Cl)cc2)no1 | 100% |
| COc1ccc(C2C(C#N)=C(N)Oc3n[nH]c(C)c32)cc1Cn1nnc2ccccc21 (stereo not given) | 75.7% |
